Most compounds without a hit are left out; they make up all but 7.3% or so of the library.
Luc counter = Kinase-Glo luciferase inhibition (counter-screen) | Q27757 | 200,000 tested, 0.28% active | AID 1379 | Potency, µM (titrated, usually from 38.3 µM), for the others: at the top dose activity change, negative = inhibition, hits mostly inhibitors | Kinase-Glo luciferase, ATP luminescence, 8 min; further: on the % scale 0 is the no-effect control and ±100 the full control effect; nearly all actives have a fitted effect of over 60% in size
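Substrate mix (final 50 mM imidazole pH 7.2, 50 mM KCl, 7 mM MgCl2, 10 uM ATP, 0.01% Tween 20, 0.05% BSA) plus pin-tool compound, then Kinase-Glo detection mix; 8 min ambient, luminescence read.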
ELG1 genotox = induces genotoxicity in HEK293T cells with luciferase-tagged ELG1; HEK293T ELG1-luciferase reporter, luminescence, 16 h; Potency, µM (titrated, usually from 46 µM), without a hit: at the top dose activity change, positive = activation, actives largely listed as activators; 330,000 tested, 1.3% active; AID 504466; further: % of control where 0% means no effect; nearly all actives have a fitted effect of over 60% in size
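Screening used a luciferase reporter fused to human ELG1 in HEK293T cells. Luminescence was read on a CCD plate imager after 16 hr exposure and 30 min ONE-Glo incubation.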
NPC1 prom act = activators of NPC1 promoter; Huh7 NPC1 promoter luciferase reporter, 24 h; Potency, µM (top dose mostly 9.22 µM), without a hit: at the highest dose activation, most hits filed as activators; 320,000 tested, 2.4% active; further: % of control where 0% means no effect; nearly all actives have a fitted effect of over 60% in size
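NPC1 promoter–luciferase Huh7 cells; 24 h compound; luminescence.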
FLuc counter = inhibits or activates purified firefly luciferase, miR-21 counter-screen; Potency, µM (series often up to 57.5 µM), without a hit: at the highest dose activity change, negative = inhibition, hits mostly inhibitors; P08659; purified FLuc, Km substrates, luminescence inhibition; 360,000 tested, 6.9% active;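 further: plate controls were vehicle for no effect and reference inhibitor for full effect; nearly all actives have a fitted effect of over 55% in size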
Target sequence (P08659 whole entry, looked up): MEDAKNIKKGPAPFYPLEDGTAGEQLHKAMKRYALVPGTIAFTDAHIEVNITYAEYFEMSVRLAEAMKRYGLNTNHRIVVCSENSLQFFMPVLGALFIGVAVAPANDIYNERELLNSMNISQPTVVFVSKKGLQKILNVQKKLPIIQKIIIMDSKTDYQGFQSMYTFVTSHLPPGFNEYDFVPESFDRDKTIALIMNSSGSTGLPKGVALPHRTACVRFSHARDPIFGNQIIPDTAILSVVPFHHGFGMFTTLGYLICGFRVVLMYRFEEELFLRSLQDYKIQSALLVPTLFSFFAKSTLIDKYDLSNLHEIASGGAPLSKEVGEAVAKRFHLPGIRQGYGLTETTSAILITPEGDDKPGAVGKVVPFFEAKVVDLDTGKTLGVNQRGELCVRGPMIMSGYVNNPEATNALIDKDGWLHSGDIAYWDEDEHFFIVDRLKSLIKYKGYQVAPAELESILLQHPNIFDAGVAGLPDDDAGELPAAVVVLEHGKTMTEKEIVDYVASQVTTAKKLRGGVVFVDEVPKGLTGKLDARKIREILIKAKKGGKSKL
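Purified P. pyralis luciferase, 10 nM final, with Km-level 10 uM D-luciferin and 10 uM ATP in 50 mM Tris acetate pH 7.5, 10 mM Mg acetate, 0.01% Tween-20, 0.05% BSA; 6-point qHTS titration about 60 µM downward; luminescence read.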
SMN2 splice enh = SMN2 splice variant enhancement; AID 1458; Potency, µM (titrated, usually from 46.1 µM), for inactives: at the top dose activity change, positive = activation, hits mostly activators; HEK293 SMN2-luciferase splicing reporter, luminescence, 30-36 h; 210,000 tested, 2.8% active; further: % of control where 0% means no effect; nearly all actives have a fitted effect of over 55% in size
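qHTS luciferase splicing reporter: luminescence rises when SMN2 exon 7 is included in transfected HEK293 cells. Compound exposure lasted 30-36 h at 37C, with 4.5 mM final sodium butyrate as control, followed by a ONE-Glo read.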
Rab9 prom act = activators of Rab9 promoter. Huh7 Rab9 promoter-luciferase reporter, luminescence, 24 h. Potency, µM (titrated, usually from 9.22 µM), inactives show at the top dose activation, negative = inhibition, usual class: activators. 320,000 tested, 2.8% active. AID 485297; further: % of control where 0% means no effect; nearly all actives have a fitted effect of over 60% in size
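Promoter activation is measured as luciferase luminescence in Huh7 cells stably transfected with a Rab9 promoter–luciferase construct, following 24 h compound exposure at 37 °C and 10 min reagent incubation at ambient temperature.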
The depositor's hits bear a star; [ ] = another dose, or the depositor's remark. The call rests on the fitted dose curve; in most records, active means well fitted curve in the direction sought with a large enough effect; inconclusive means small, poorly fitted or top-dose-only effect, or another doubt; inactive means no such curve, though single readings can be large; an effect the other way counts as inactive or inconclusive. Potency means the concentration at half of the fitted maximal effect.

What do the screens show for `COc1ccc(CCNc2ncnc3c2nnn3C)cc1`?
FLuc counter: 5.2%

What do the screens show for `Cc1ccc(-n2ncc3c(N4CCN(C)CC4)ncnc32)cc1C`?
FLuc counter: 4.26µM*

How did CCc1cc2cc(C(=O)Nc3ccc(F)cc3)sc2s1 do in these assays?
Luc counter: -4.1%; ELG1 genotox: 12.7%; NPC1 prom act: inconclusive; FLuc counter: inconclusive; SMN2 splice enh: 36.3%; Rab9 prom act: 2.51µM*

How did CN(C)c1ccc(C(=O)OCC(=O)N2CCCCCC2)cc1 do in these assays?
Luc counter: 0.5%; ELG1 genotox: 10.8%; NPC1 prom act: inconclusive; FLuc counter: inconclusive; SMN2 splice enh: 21.9%; Rab9 prom act: 3.55µM*

What do the screens show for `COc1ccc(-c2cn(CC3CCCCC3)nn2)cc1`?
ELG1 genotox: inconclusive; NPC1 prom act: 3.98µM*; FLuc counter: inconclusive; Rab9 prom act: 2.82µM*

What do the screens show for `N#CC1=C(N)N(c2ccc(F)cc2)C2=C(C1c1ccc(O)cc1)S(=O)(=O)CC2` (configuration not stated)?
Luc counter: inconclusive; ELG1 genotox: 0.9%; NPC1 prom act: 0.1%; FLuc counter: 21.3µM*; SMN2 splice enh: -30.8%; Rab9 prom act: 1.4%

Results for Brc1cccc(OCCCCn2cncn2)c1 ?
ELG1 genotox: -4.4%; NPC1 prom act: -3.5%; FLuc counter: 0.1%; Rab9 prom act: -0.4%

What do the screens show for `O=C1NC(=O)/C(=C\c2ccc(Cl)nc2)S1`?
Luc counter: 0.3%; ELG1 genotox: inconclusive; NPC1 prom act: inconclusive; FLuc counter: 15.1µM*; Rab9 prom act: inconclusive

What do the screens show for `COc1cc(-c2nc(-c3ccccc3)c(-c3ccc(Br)cc3)[nH]2)cc(OC)c1O`?
FLuc counter: -1.2%; SMN2 splice enh: 7.9%

What do the screens show for `COc1ccc(-c2cc3nc(C)c(CCC(=O)NC(C)c4ccccc4)c(C)n3n2)c(OC)c1` (configuration not stated)?
FLuc counter: -8.9%; SMN2 splice enh: -5.3%

Results for Cc1cc(C(=O)COC(=O)C23CC4CC(CC(O)(C4)C2)C3)c(C)n1-c1c(C)n(C)n(-c2ccccc2)c1=O ?
Luc counter: 0.7%; ELG1 genotox: -1.5%; NPC1 prom act: -0.2%; FLuc counter: 1.2%; SMN2 splice enh: -2.1%; Rab9 prom act: -1.3%

Results for COC(=O)NC(CCc1ccccc1)C(C(C)=O)C(=O)OC (configuration not stated) ?
Luc counter: -1.6%; SMN2 splice enh: 7.2%

Results for CCN(CC)S(=O)(=O)c1ccc(C(=O)Nc2ccc(OCC(=O)N3CCOCC3)cc2)cc1 ?
Luc counter: 12.9%; ELG1 genotox: -7.0%; NPC1 prom act: -2.2%; FLuc counter: inconclusive; SMN2 splice enh: -14.8%; Rab9 prom act: 1.9%

What do the screens show for `CCOC(=O)c1c(S(=O)(=O)N2CCN(c3cc(Cl)ccc3C)CC2)c(C)n(C)c1C`?
FLuc counter: -8.3%

Results for O=C1CNC(=S)N1c1nc(-c2ccccc2)cs1 ?
Luc counter: 2.3%; ELG1 genotox: inconclusive; NPC1 prom act: 2.82µM*; FLuc counter: 2.69µM*; SMN2 splice enh: 11.2µM*; Rab9 prom act: 2.82µM*

Results for COc1ccc(-c2noc(-c3ccc(Br)o3)n2)cc1 ?
ELG1 genotox: inconclusive; NPC1 prom act: 3.16µM*; FLuc counter: 2.39µM*; Rab9 prom act: 2µM*

Results for COC(=O)C(Sc1nc(C)cc(C)c1C#N)c1ccccc1 (configuration not stated) ?
Luc counter: 2.4%; ELG1 genotox: 1.5%; NPC1 prom act: -3.0%; FLuc counter: 1.9%; SMN2 splice enh: inconclusive; Rab9 prom act: 0.1%

Results for Cc1ccc(NC(=O)C2C(=O)N(CCO)C3(C)CC2c2ccccc2O3)cc1 (configuration not stated) ?
Luc counter: 0.7%; ELG1 genotox: 9.6%; NPC1 prom act: 7.1%; FLuc counter: -0.9%; SMN2 splice enh: inconclusive; Rab9 prom act: 19.1%

Results for Cc1cccc(NC(=O)Nc2ccc(Cl)c(Cl)c2)n1 ?
ELG1 genotox: inconclusive; NPC1 prom act: inconclusive; FLuc counter: 2.39µM*; Rab9 prom act: inconclusive

Results for COc1ccc(N2C(=O)C(CC(=O)Nc3ccc(F)cc3)N(CCC3=CCCCC3)C2=O)cc1 (configuration not stated) ?
FLuc counter: -11.1%; SMN2 splice enh: -1.3%

Results for CCOC(=O)c1c(N)sc(C(=O)N(CC)CC)c1C ?
Luc counter: 3.0%; ELG1 genotox: 0.4%; NPC1 prom act: 0.1%; FLuc counter: 1.5%; Rab9 prom act: -5.6%

Results for Cc1ccc2nc3n(c(=O)c2c1)CCCCC3 ?
Luc counter: -8.2%; ELG1 genotox: 14.6%; NPC1 prom act: 15.2%; FLuc counter: inconclusive; SMN2 splice enh: inconclusive; Rab9 prom act: 19.9%

Results for Cc1cc(Cl)ccc1OCC(=O)Nc1nc(N)nc(N)n1 ?
Luc counter: -1.6%[7.66 µM]; SMN2 splice enh: -6.5%[9.22 µM]

Results for CC(/C=N/NC(=O)c1ccncc1)=C\c1ccccc1 ?
Luc counter: -5.2%; ELG1 genotox: 5.5%; NPC1 prom act: 19.5%; FLuc counter: 7.57µM*; SMN2 splice enh: -6.9%; Rab9 prom act: -2.5%

What do the screens show for `S=C(Nc1cccc(Cl)c1)NC1CCCCC1`?
Luc counter: -3.2%; ELG1 genotox: -1.5%; NPC1 prom act: 1.9%; FLuc counter: inconclusive; SMN2 splice enh: 2.9%; Rab9 prom act: 3.6%

Results for O=C(Nc1cccc(F)c1)c1ccc(CSc2ccccc2)o1 ?
Luc counter: -4.8%; ELG1 genotox: 19.2%; NPC1 prom act: 23.4%; FLuc counter: 19µM*; SMN2 splice enh: inconclusive; Rab9 prom act: 20.7%

How did CCC(OC(=O)C1=Cc2ccccc2OC1)C(=O)NCc1ccco1 (configuration not stated) do in these assays?
Luc counter: -0.5%; ELG1 genotox: -5.6%; NPC1 prom act: -4.5%; FLuc counter: 4.9%; Rab9 prom act: -2.4%

Results for COc1cc(OC)cc(C(=O)N2CCN(C(=O)COc3ccccc3)CC2)c1 ?
FLuc counter: 1.2%; SMN2 splice enh: -11.0%

How did CC(=O)OC1C[C@]2(C)C(C(C)=O)CCC2C2CCC3=CC(=O)CC[C@@]3(C)C12 (some centres not stated) do in these assays?
Luc counter: -3.6%; SMN2 splice enh: -12.6%

Results for C=CCOc1c(CNc2ccc(C(=O)O)cc2)cccc1OC ?
Luc counter: 4.2%; ELG1 genotox: 2.4%; NPC1 prom act: 7.4%; FLuc counter: -19.4%; SMN2 splice enh: inconclusive; Rab9 prom act: -2.2%

How did CC(=O)Nc1ccccc1-c1nc2ccccc2n(C(C)C(=O)Nc2ccccc2C(F)(F)F)c1=O (configuration not stated) do in these assays?
FLuc counter: -0.3%

How did Cc1ccc(-c2nc3ccc(Cl)cn3c2Nc2ccc3c(c2)OCCO3)s1 do in these assays?
FLuc counter: inconclusive; SMN2 splice enh: 5.01µM*

Source: PubChem
